Assay outcomes: PubChem BioAssay, National Center for Advancing Translational Sciences (NCATS)
Hits are enriched below; roughly 8% of the tested compounds scored in any of these assays.
FBPA coupling cs = coupling enzyme interference in Giardia aldolase counter-screen; activity change, negative = inhibition, % at 58.2 µM, hits read low; hit rate 0.67% among 290,000; coupling enzyme system counterscreen, AmpLite Red fluorescence; in the data active means activity change below about -30%
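Final compound at 57.5 uM, incubated 10 min at RT with coupling enzyme reagent (glyceraldehyde-3-phosphate), then 20 min with substrate and AmpLite Red detection. Fluorescence read at 525/598 nm; tests interference with the coupling assay, not aldolase inhibition.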
VP16 counter = Gal4-VP16 reporter inhibition counter-screen. Drosophila S2 Gal4-VP16 UAS-luciferase, luminescence, 20 h. Potency, µM (highest dose often 53.6 µM), without a hit: top-dose activity, negative = inhibition, hits mostly inhibitors. hit rate 3.5% among 310,000. AID 2546;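 further: Gal4-VP16 expression switched on by copper sulfate through the metallothionein promoter; potency means the concentration at half of the fitted maximal effect; nearly all actives have a fitted effect of over 50% in size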
RORg inh = ROR gamma (mouse) transcription inhibition; P51450; Drosophila S2 Gal4-RORgamma UAS-luciferase reporter, 20 h; Potency, µM (series often up to 53.6 µM), without a hit: top-dose activity change, negative = inhibition, actives largely listed as inhibitors; hit rate 5.4% among 310,000; further: potency means the concentration at half of the fitted maximal effect; nearly all actives have a fitted effect of over 60% in size
Target sequence (P51450 whole entry, looked up, the tested form may be a part): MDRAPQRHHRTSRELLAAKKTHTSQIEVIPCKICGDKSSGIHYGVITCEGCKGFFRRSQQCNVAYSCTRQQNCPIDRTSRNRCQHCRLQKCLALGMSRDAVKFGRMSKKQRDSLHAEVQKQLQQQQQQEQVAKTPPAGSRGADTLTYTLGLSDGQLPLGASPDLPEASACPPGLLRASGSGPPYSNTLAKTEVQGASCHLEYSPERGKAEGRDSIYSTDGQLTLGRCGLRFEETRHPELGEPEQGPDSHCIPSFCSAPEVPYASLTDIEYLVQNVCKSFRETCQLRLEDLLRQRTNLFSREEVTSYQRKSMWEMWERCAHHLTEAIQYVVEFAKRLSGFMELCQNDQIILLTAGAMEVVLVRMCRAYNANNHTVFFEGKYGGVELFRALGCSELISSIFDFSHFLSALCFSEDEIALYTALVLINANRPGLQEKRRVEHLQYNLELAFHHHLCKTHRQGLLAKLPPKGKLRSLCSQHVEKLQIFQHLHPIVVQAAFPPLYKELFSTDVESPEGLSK
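Luminescence from a UAS-regulated Photinus luciferase reporter in stably transfected Drosophila Schneider cells is measured; decreased signal marks ROR gamma inhibition. Fusion expression is induced by 700 uM copper sulfate for 20 hr.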
TSHR antag = antagonists of human thyroid stimulating hormone receptor | activity change, negative = inhibition, % at 11.5 µM | hit rate 0.2% among 330,000 | TSHR-expressing cells, TSH-stimulated cAMP HTRF, 2 h; hits give low values | AID 504810;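 active means activity change below a set negative limit, meaning inhibition stronger than a set level, cut at about -70% in these data; inconclusive means activity change between two set negative limits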
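Freshly harvested TSHR cells receive pin-tooled compound, then EC80 TSH at 4nM final. After 2 hours at 37 deg C, antibody in lysis buffer and cAMP-d2 are added; 30 minutes at ambient temperature precede the HTRF read.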
ELG1 DNA repair = ELG1-dependent DNA repair inhibition; HEK293T ELG1-luciferase reporter, luminescence, 16 h; DNA damage induced by 5-fluorouridine; Potency, µM (doses to about 46.1 µM), for inactives: at the highest dose activity change, negative = inhibition, hits mostly inhibitors; hit rate 2.3% among 330,000; AID 504467; further: potency means the concentration at half of the fitted maximal effect; nearly all actives have a fitted effect of over 55% in size
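Quantitative HTS, concentration-response format. 2,000 cells/well co-treated with 5-fluorouridine and compound, 16 hr in 5% CO2 at 37 °C; ONE-Glo luminescence read after 30 min.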
* hit, by the source's call; [ ] = another dose, or the depositor's remark. Unless noted, the call rests on the fitted dose curve; in most records, active means well fitted curve in the direction sought with a large enough effect; inconclusive means small, poorly fitted or top-dose-only effect, or another doubt; inactive means no such curve, though single readings can be large; an effect the other way counts as inactive or inconclusive. On the % scale 0 is the no-effect control and ±100 the full control effect.

Results for COc1ccccc1CNc1nc(-c2ccc3c(c2)OCO3)nc2ccccc12 ?
FBPA coupling cs: -1; VP16 counter: inconclusive; RORg inh: inconclusive

What do the screens show for `COc1cc(/C=N/O)ccc1OCc1ccc(Cl)cc1`?
FBPA coupling cs: -17; VP16 counter: inconclusive; RORg inh: 1.1µM*; TSHR antag: 3; ELG1 DNA repair: inconclusive

Results for CCc1noc(C)c1C(=O)Nc1nc(-c2ccc(OC)cc2OC)cs1 ?
TSHR antag: -2; ELG1 DNA repair: inconclusive

Results for Cc1ccc(C(C)C)c(OCCNC(=S)Nc2cccc3ccccc23)c1 ?
FBPA coupling cs: -13; VP16 counter: 3.2µM*; RORg inh: 1.3µM*; TSHR antag: 13; ELG1 DNA repair: -14%

Results for S=c1[nH]nc(COc2ccccc2)n1/N=C/c1ccc(Br)cc1 ?
FBPA coupling cs: -3; VP16 counter: -30%; RORg inh: inconclusive; TSHR antag: 4; ELG1 DNA repair: -1%

What do the screens show for `CCCCNC(=S)NNC(=O)c1ccco1`?
FBPA coupling cs: 4; VP16 counter: inconclusive; RORg inh: 13µM*; TSHR antag: 11; ELG1 DNA repair: -6%

Results for CC(C)N1C(=O)C(=O)N(CC(=O)N(C)c2ccccc2)C1=O ?
TSHR antag: -16; ELG1 DNA repair: 11%

What do the screens show for `O=C(c1ccc(Cl)cc1)C(CN1CCCC1)c1ccccc1` (stereo unspecified)?
FBPA coupling cs: -1; VP16 counter: 5.6µM*; RORg inh: 11µM*; TSHR antag: -5; ELG1 DNA repair: inconclusive

Results for O=Cc1ccc2ccc3cccnc3c2n1 ?
FBPA coupling cs: -18; VP16 counter: 0%; RORg inh: -42%; TSHR antag: -6; ELG1 DNA repair: -4%

What do the screens show for `COc1ccc(N2CC(C(=O)NCc3nnnn3-c3ccc(C)c(C)c3)CC2=O)cc1` (stereo unspecified)?
FBPA coupling cs: -1; VP16 counter: -3%; RORg inh: 2%; TSHR antag: -2; ELG1 DNA repair: 11%

How did COc1ccc(C(=O)Nc2ccccc2C(=O)N2CCOCC2)cc1Br do in these assays?
VP16 counter: -6%; RORg inh: 0%; TSHR antag: -6; ELG1 DNA repair: 12%

How did CCCN(Cc1ccccc1)C(=S)Nc1ccc(F)cc1 do in these assays?
FBPA coupling cs: 0; VP16 counter: -23%; RORg inh: 16µM*; TSHR antag: -10; ELG1 DNA repair: -8%

Results for CCOc1ccc(NC(=S)N2CCC(C(O)(c3ccccc3)c3ccccc3)CC2)cc1 ?
FBPA coupling cs: 9; VP16 counter: inconclusive; RORg inh: 13µM*; TSHR antag: -1; ELG1 DNA repair: -4%

Results for C=CCn1c(-c2ccc(=O)n(Cc3ccccc3)c2)n[nH]c1=S ?
FBPA coupling cs: 0; VP16 counter: -9%; RORg inh: -27%; TSHR antag: -12; ELG1 DNA repair: 0%

How did Cc1cccc(OC(C)C(=O)Nc2nc(-c3ccncc3)cs2)c1 (stereo unspecified) do in these assays?
TSHR antag: -1; ELG1 DNA repair: -9%

What do the screens show for `CC(=O)Nc1ccc2nc(-c3ccccn3)[nH]c2c1`?
FBPA coupling cs: -1; VP16 counter: -24%; RORg inh: 10µM*; TSHR antag: -2; ELG1 DNA repair: inconclusive

Results for Cc1ccc(Cn2c(=N)n(CC(=O)c3ccccc3)c3ccccc32)cc1 ?
FBPA coupling cs: -4; VP16 counter: 14µM*; RORg inh: 13µM*; TSHR antag: 3; ELG1 DNA repair: inconclusive

Results for O=C=Nc1ccc(Cc2ccc(N=C=O)cc2)cc1 ?
VP16 counter: -7%; RORg inh: 9%

How did C[C@@H](C(=O)NCCc1c[nH]c2ccccc12)[C@H]1C[C@]1(C)[C@H](NC(=O)OCc1ccccc1)c1ccccc1 do in these assays?
FBPA coupling cs: -4; VP16 counter: -13%; RORg inh: 138%; TSHR antag: -6; ELG1 DNA repair: 18µM*

Results for O=C1C(Cl)=C(NCCCO)C(=O)c2ccccc21 ?
FBPA coupling cs: -38*; VP16 counter: inconclusive; RORg inh: 11µM*; TSHR antag: 0; ELG1 DNA repair: -13%

Results for CCCn1c(=S)[nH]c2cc(OC)c(OC)cc2c1=O ?
FBPA coupling cs: 1; VP16 counter: 7.9µM*; RORg inh: 3.2µM*

How did COc1ccc(OC)c(/C=C/C(=O)OCC(=O)N2CCCC2)c1 do in these assays?
TSHR antag: 5; ELG1 DNA repair: 1%

How did Cc1cc(C)nc(SCNC(=O)c2ccccc2)n1 do in these assays?
FBPA coupling cs: 4; VP16 counter: 4µM*; RORg inh: 2.8µM*; TSHR antag: 25; ELG1 DNA repair: 13%

Results for CC(=O)N1c2ccc3ccccc3c2C2C=CCC2C1c1ccc(Br)cc1 (stereo unspecified) ?
FBPA coupling cs: -7; VP16 counter: -1%; RORg inh: -8%[10 µM]; TSHR antag: 45; ELG1 DNA repair: 12%

What do the screens show for `Cc1ccccc1/C=C\c1nc2ccccc2c(=O)n1Cc1ccccc1`?
FBPA coupling cs: 4; VP16 counter: -5%; RORg inh: -2%; TSHR antag: 75; ELG1 DNA repair: 29µM*

Results for CCN(CC(=O)Nc1ccc(NC(C)=O)cc1)C(=O)/C=C/c1cn(Cc2ccccc2)nc1-c1cccnc1 ?
TSHR antag: -6; ELG1 DNA repair: inconclusive

Results for Cc1cc(C)n(-c2nc(SCC(=O)O)c3c4c(sc3n2)CCCC4)n1 ?
FBPA coupling cs: 3; VP16 counter: -7%; RORg inh: inconclusive; TSHR antag: -18; ELG1 DNA repair: -23%

How did Cc1ccc(NC(=O)Nn2cnnc2)cc1Cl do in these assays?
VP16 counter: 18%; RORg inh: 0%; TSHR antag: 10; ELG1 DNA repair: 7%

What do the screens show for `O=C(N=C1SC2CS(=O)(=O)CC2N1c1cccc(Cl)c1Cl)C1CCCO1` (stereo unspecified)?
VP16 counter: 2%; RORg inh: 2%; TSHR antag: 0; ELG1 DNA repair: inconclusive

What do the screens show for `CCc1cccc(CC)c1-n1c(SCC(=O)N2CCCc3ccccc32)nc(O)cc1=O`?
TSHR antag: -11; ELG1 DNA repair: 16%

What do the screens show for `Cc1cccc(Cl)c1NC(=S)NN`?
FBPA coupling cs: 1; VP16 counter: inconclusive; RORg inh: 5µM*; TSHR antag: 5; ELG1 DNA repair: -4%

Results for COc1ccc(NC(=S)NC(=O)/C=C/c2ccco2)c(OC)c1 ?
FBPA coupling cs: 0; VP16 counter: 13µM*; RORg inh: 13µM*; TSHR antag: -22; ELG1 DNA repair: -30%
